# Experimental data published in PubChem BioAssay (Tox21).
# Results filed as inconclusive are left out. Where a call stands in place of a potency, no number is given. Active and inactive are the calls of the source. Calls follow the shape of the dose curve; as a rule, active = well fitted curve in the direction sought with a large enough effect in the repeat runs; inconclusive = weak or mixed curves; inactive = no such curve, though single readings can be large; an effect the other way counts as inactive or inconclusive.
# How the values were obtained:
# [1] = A CellTox Green Cytotoxicity Assay to monitor cytotoxicity in HepG2 cells - 0 hour (AID 1224882); also: nearly all actives have a fitted effect of over 35% in size
# Outline: (§1)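 HepG2, 600 cells/well premixed w/ CellTox Green; 5 h settle, 37 C/5% CO2; pintool cpd add (DMSO); 37 C, 40 h; fluorescence read at 0, 8, 16, 24, 32, 40 h.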
# [2] = A CellTox Green Cytotoxicity Assay to monitor cytotoxicity in HEK293 cells - 8 hour (AID 1224884); also: nearly all actives have a fitted effect of over 35% in size
# Outline: (§2)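 Read-out: fluorescence of a cell-impermeant cyanine dye staining DNA of dead cells, proportional to cytotoxicity. HEK293, 600 cells/well with reagent, compound (23 nL DMSO) added after 5 h; reads at 0, 8, 16, 24, 32, 40 h.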
# [3] = qHTS RealTime-Glo MT Cell Viability Assay in HepG2 cells - 16 hour (AID 1224885); also: nearly all actives have a fitted effect of over 50% in size
# Outline: (§3)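 Cell number in HepG2 cultures estimated from NanoLuc luminescence generated by metabolic reduction of a prosubstrate by living cells. The homogeneous, nonlytic format allowed repeated reads at 0, 8, 16, 24, 32 and 40 h of compound exposure.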
# [4] = qHTS RealTime-Glo MT Cell Viability Assay in HEK293 cells - 24 hour (AID 1224886); also: nearly all actives have a fitted effect of over 50% in size; also: potency is read from the fitted curve at half-maximal effect
# Outline: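 Homogeneous bioluminescent viability format in HEK293 cells (600 cells/well). Following 5 h at 37 C/5% CO2, 23 nL compound was pintooled; the signal was measured repeatedly during 40 h incubation.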
# [5] = qHTS RealTime-Glo MT Cell Viability Assay in HEK293 cells - 8 hour (AID 1224887); also: top concentration of the series differs between compounds; nearly all actives have a fitted effect of over 50% in size
# Outline: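 Luminescence readout at each listed time point; HEK293, 600 cells/well, RealTime-Glo MT reagent added with cells; compounds pinned (23 nL in DMSO) after 5 h at 37 C; continuous culture at 37 C.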
# [6] = A CellTox Green Cytotoxicity Assay to monitor cytotoxicity in HEK293 cells - 16 hour (AID 1224888); also: nearly all actives have a fitted effect of over 35% in size
# Outline: as §2
# [7] = qHTS RealTime-Glo MT Cell Viability Assay in HepG2 cells - 0 hour (AID 1224889); also: nearly all actives have a fitted effect of over 50% in size
# Outline: as §3
# [8] = qHTS assay to identify small molecule antagonists of the estrogen receptor alpha (ER-alpha) signaling pathway using the BG1 cell line in the presence of 0.1 nM 17-beta-estradiol - cell viability counter screen (AID 1259241); also: nearly all actives have a fitted effect of over 40% in size
# Outline: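 Cytotoxicity counter-screen: live-cell protease activity measured by fluorescence (30 min reagent step) in the same wells. Cells were VM7Luc4E2 with endogenous ER-alpha and ERE-driven luciferase, treated 22 hr at 37C alongside 0.1 nM 17beta-estradiol final.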
# [9] = A CellTox Green Cytotoxicity Assay to monitor cytotoxicity in HepG2 cells - 8 hour (AID 1224890); also: nearly all actives have a fitted effect of over 45% in size
# Outline: as §1
Compound,Potency [1],Potency [2],Potency [3],Potency [4],Potency [5],Potency [6],Potency [7],Potency [8],Potency [9]
C=C(C)C(=O)OCCN(C)C,inactive,inactive,inactive,inactive,inactive,inactive,inactive,inactive,–
Cc1ccccc1N=Nc1ccc(N=Nc2c(O)ccc3ccccc23)c(C)c1,inactive,–,inactive,inactive,inactive,inactive,inactive,inactive,inactive
CC[C@]12CCCN3CCc4c(n(c5ccccc45)C(=O)C1)[C@@H]32,inactive,inactive,inactive,4.77 µM (active),–,inactive,inactive,inactive,–
Cn1c(=O)c2c(ncn2CC(O)CO)n(C)c1=O (configuration not stated),inactive,inactive,inactive,inactive,inactive,inactive,inactive,inactive,–
CC(Cc1cccc(C(F)(F)F)c1)NCCOC(=O)c1ccccc1 (configuration not stated),inactive,inactive,inactive,–,–,inactive,inactive,inactive,–
